Each structure is given as a SMILES string. Screen size: about 3,300 compounds; about 280 (8.5%) were called active. The full list was thinned out, with actives kept by preference. Unmarked numbers belong to inactive results.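 How the source made its calls: active means mean growth inhibition over the two runs of 50% or more; inactive means mean growth inhibition under 50%.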

The assay is described as follows: A549 NSCLC cell proliferation inhibitors – ATP luminescence, human non-small cell lung line, primary screen (AID 371).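 Further: compound exposure lasted 72 h before the ATP read; 0% = untreated cell signal and 100% = no luminescence left.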 Particulars: at 10 µM, stronger effect = higher value.
With `Cc1cc(OCC(=O)Nn2cnnc2)ccc1Br`, the growth inhibition is 4.24%.

For the compound `CC(C)Cn1cnc2c(c1=O)c1nc3ccccc3nc1n2Cc1ccc2c(c1)OCO2`, the growth inhibition is 12.6%.

For `CN1CCN(CCCCOc2ccc(F)cc2)CC1`, the growth inhibition is 3.19%.

Take `CCn1cc(/C=N/O)c(C)n1`: the growth inhibition is -8.38%.

Turning to `O/N=C1\CCc2cc(Cl)ccc21`, the growth inhibition is -5.2%.

On to `COc1cccc(OC)c1OCC(C)CNCC1CCCO1` (stereo not drawn), for which the growth inhibition is 3.8%.

Take `Cn1ncc(N=Cc2c(O)ccc3ccccc23)c1C(=O)N1CCOCC1`: the growth inhibition is 3.71%.

Consider `N#C/C(C(=O)N1CCOCC1)=C1/SC(Cc2ccccc2)C(=O)N1c1ccccc1` (stereo not drawn), for which the growth inhibition was 0%.

With `O=c1cc(N2CCCCC2)nc2n1CCCS2`, the growth inhibition was 8.96%.

For the compound `CC1(C)Cc2nc3sc4c(N(CCO)CCO)ncnc4c3cc2CO1`, the growth inhibition was 2.92%.

`COc1cccc2c(=O)c(SC(F)(F)C(F)C(F)(F)F)c(C)[nH]c12` (stereo not drawn): the growth inhibition was 46.7%.

On to `O=C1c2ccccc2C(=O)N1c1ncccn1`, for which the growth inhibition is 8.95%.

With `COc1ccccc1NC(=O)C1=C(C)NC(SCC(=O)c2ccc(C)cc2)=C(C#N)C1c1ccco1` (stereo not drawn), the growth inhibition is 18.3%.

On to `COc1ccc(CCn2c(=N)c(C(=O)NCc3ccco3)cc3c(=O)n4ccccc4nc32)cc1`, for which the growth inhibition is 61.2% (active).

Regarding `COc1ccccc1C1C(C#N)=C(N)Oc2cc(C)n(Cc3ccccn3)c(=O)c21` (stereo not drawn), the growth inhibition was -10.3%.

As to `COC(=O)c1ccccc1NC(=O)C1COc2ccccc2O1` (stereo not drawn), the growth inhibition is 11.9%.

Regarding `O=C(Nc1ccccc1)c1cc(N2CCOCC2)nc2ccccc12`, the growth inhibition is 8.97%.

As for `CCNC(=O)c1cc2c(=O)n3cccc(C)c3nc2n(CCc2ccccc2)c1=N`, the growth inhibition was 70.5% (active).

For the compound `COC(=O)C(NC(C)=O)(Nc1ccc(Br)cc1)C(=O)OC`, the growth inhibition is 36.9%.

In the case of `O=C(Nc1ccccn1)NC(C(F)(F)F)C(F)(F)F`, the growth inhibition is 0.87%.

For the compound `O=C(O)CCSc1ccc2ccccc2n1`, the growth inhibition was 1.45%.

In the case of `COc1ccc(NC(=O)CSC2=C(C#N)C(c3ccco3)C3=C(CCCC3=O)N2)c(OC)c1` (stereo not drawn), the growth inhibition was 10.5%.

With `CC(=O)N(Cc1ccccc1)c1ccc(C(=O)O)cc1`, the growth inhibition is -0.07%.

Regarding `CC(C)COc1ccc(C(=O)NC(CC(C)C)C(=O)O)cc1` (stereo not drawn), the growth inhibition is -8.3%.

In the case of `CCOC(=O)c1cnc(SC2CC(=O)N(c3cccc(OC)c3)C2=O)nc1N` (stereo not drawn), the growth inhibition is -4.72%.

`Cc1nc2oc(C(=O)c3ccc(Br)cc3)c(N)c2c2c1COC(C)(C)C2`: the growth inhibition was 24.5%.

On to `COc1ccc(C2=CC(c3ccc(C)cc3)n3nnnc3N2)cc1` (stereo not drawn), for which the growth inhibition was 27.9%.

`C=CCOC(=O)C1=C(C)NC(SCC(=O)Nc2ccc(C)c(Cl)c2)=C(C#N)C1c1ccco1` (stereo not drawn): the growth inhibition was 84.2% (active).

As to `O=C(O)c1cc2n(n1)C(C(F)(F)F)CC(c1ccccc1)N2` (stereo not drawn), the growth inhibition was -0.01%.

For the compound `CCOC(=O)c1ccc(CSc2ncn[nH]2)o1`, the growth inhibition is -2.33%.

For the compound `N#Cc1ccc(-c2ccco2)nc1SCC(=O)c1ccc(Cl)cc1`, the growth inhibition was 36.8%.

As for `CCO/C(C)=N/n1c2nc3ccccc3nc2c2c(=O)n(CC(C)C)c(C)nc21`, the growth inhibition is 3.19%.

Turning to `CC(C)C1C(C#N)=C(N)Oc2n[nH]c(C(C)(C)C)c21` (stereo not drawn), the growth inhibition was -3.11%.

As for `CCCSc1nnc2n(-c3ccccc3OC)c(=O)c3c4c(sc3n12)CCC4`, the growth inhibition is 15.6%.

Take `COC(=O)c1ccc(CSc2ncnc3c2sc2nc(N4CCOCC4)c4c(c23)CCCC4)o1`: the growth inhibition is -12.8%.

`Oc1ccc(/C=C/c2cc(O)cc(O)c2)cc1`: the growth inhibition is 63.9% (active).

Take `Cc1cc(C)n(CC2CC(=O)N(c3ccc(C)c(Cl)c3)C2=O)n1` (stereo not drawn): the growth inhibition was 0.93%.

As to `COc1nnnc2c1sc1nc(N3CCOCC3)c3c(c12)CC(C)(C)OC3`, the growth inhibition was -0.53%.

As for `COc1cc(C2C(C#N)=C(N)Oc3cc(N)ccc32)cc(OC)c1OC` (stereo not drawn), the growth inhibition is 51.6% (active).

As for `Oc1ccc(Br)cc1CNn1cnnc1`, the growth inhibition was 3.94%.

`Cc1ccc(-c2ccccc2NC(=O)C2C3C=CC(C3)C2C(=O)O)o1` (stereo not drawn): the growth inhibition is 1.09%.

On to `O=c1[nH]nc2n1CCCCC2`, for which the growth inhibition was 2.49%.

As to `CCN1CCc2c(C#N)c(NCc3ccccc3)nc(N(CC)CC)c2C1`, the growth inhibition is 67.3% (active).

`CCN(CC)c1ccc2cc(-c3nnc(-c4ccncc4)o3)c(=O)oc2c1`: the growth inhibition is 11.3%.

With `COc1cc(C)nc(Oc2ccc(OCCOc3ccc(C)cc3)nn2)n1`, the growth inhibition was 6.13%.

With `O=C(CCC1CCCC1)N1CCC(N2CCN(c3ccccc3)CC2)CC1`, the growth inhibition was 17.9%.

For the compound `COc1ccc(C(O)C(CN2CCOCC2)c2ccccc2)cc1` (stereo not drawn), the growth inhibition was 2.01%.

For `Cc1ccc(OCC(=O)N(C)CCc2ccccn2)cc1`, the growth inhibition was -1.84%.

Turning to `COc1ccc(CCn2c(=N)c(C(=O)NCc3ccco3)cc3c(=O)n4ccccc4nc32)cc1OC`, the growth inhibition is 48.2%.

Consider `Cc1c(/C(O)=C2\C(=O)C(=O)N(CCN(C)C)C2c2cccs2)cnn1-c1ccccc1` (stereo not drawn), for which the growth inhibition is 0.12%.

On to `Cc1ccccc1N1C(=O)CC(Sc2nnc(-c3ccccc3)o2)C1=O` (stereo not drawn), for which the growth inhibition is 56.6% (active).

For `COc1cc([C@@H]2c3cc4c(cc3[C@H](O)[C@H]3COC(=O)[C@H]23)OCO4)cc(OC)c1OC`, the growth inhibition is 66.9% (active).

As for `CCC(=O)N(Cc1cccs1)C1CCOC(C)(C)C1` (stereo not drawn), the growth inhibition is 3.04%.

With `Fc1ccc2[nH]c3c(N4CCN(Cc5ccc6c(c5)OCO6)CC4)ncnc3c2c1`, the growth inhibition was 83.3% (active).

`COc1ccc(-c2cc(=O)[nH]c(=O)[nH]2)cc1`: the growth inhibition was 1.67%.

Take `O=C(O)C(O)c1ccco1` (stereo not drawn): the growth inhibition is 3.07%.

Consider `CCOC(=O)c1ccc(CC2S/C(=C(\C#N)C(C)=O)NC2=O)cc1` (stereo not drawn), for which the growth inhibition was 26.4%.

As for `Oc1ccccc1-c1nc(NCc2ccco2)c2ccccc2n1`, the growth inhibition was 31.9%.

On to `CCCCNC(=O)c1c(N)n(/N=C/c2cccnc2)c2nc3ccccc3nc12`, for which the growth inhibition was 5.46%.

As for `c1ccc(N2CCN(c3nc(-c4ccccn4)nc4ccccc34)CC2)cc1`, the growth inhibition is 64.6% (active).

Take `Cc1cc(C)c2c(N)c(C(=O)c3ccccc3)oc2n1`: the growth inhibition was 19.9%.

Consider `N#CC1=C(N)NC(SCc2ccc(Cl)cc2)=C(C#N)C12CCCCC2`, for which the growth inhibition was 91% (active).

For the compound `O=C(NCc1ccco1)c1ccc(=O)[nH]n1`, the growth inhibition is -4.07%.

As for `CCOC(=O)CSC1=C(C#N)C(c2ccc(C)cc2)C(C(=O)OC)C(=O)N1` (stereo not drawn), the growth inhibition was 8.41%.

Consider `N/C(=N\c1nc2ccccc2o1)NC(=O)c1ccccc1NC(=O)c1ccccc1`, for which the growth inhibition was 69.5% (active).

For the compound `COc1cccc(OC)c1-c1nn2c(-c3ccccc3Cl)nnc2s1`, the growth inhibition is 21%.

As to `CSc1nc(N)nc(SCC(=O)C23CC4CC(CC(C4)C2)C3)c1C#N`, the growth inhibition is 74.9% (active).

With `Cn1c(=O)c2c(nc(NCc3ccc4c(c3)OCO4)n2Cc2ccccc2F)n(C)c1=O`, the growth inhibition is 43.4%.

For the origin of these results see PubChem BioAssay AID371 (SRMLSC, 2006).
